Screens (PubChem BioAssay)
KDM5B inhibitor: inhibitors of human KDM5B histone demethylase; Q9UGL1; KDM5B demethylase, FDH-coupled NADH fluorescence (FDH is formaldehyde dehydrogenase); Potency, µM (highest dose often 57.7 µM), actives largely listed as inhibitors; hit rate 2.6% among 220,000; AID 1347165; active = well fitted inhibition curve with a large enough effect; note: 0% is about no effect; nearly all actives have a fitted effect of over 70% in size
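Compound dilutions met 200 nM (final) KDM5BΔAP for 10 min at room temperature before substrate addition. The substrate mix held 12.5 µM H3K4me3 with cofactors 25 µM α-ketoglutarate and 50 µM Fe²⁺. NADH signal gain over 30 min defined activity.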
* marks the source's active call; other numbers are inactive results; i = inactive. The sample as a whole holds a higher share of hits than the screen did. Potency is the fitted concentration of half-maximal effect.

SMILES	KDM5B inhibitor
COc1cccc(Nc2nc(-c3cc4cc(Br)ccc4oc3=O)cs2)c1	i
CC1CCN(C(C)CNC(=O)Cc2coc(-c3ccccc3)n2)CC1 (configuration not stated)	i
CC(=O)Oc1cncc(C(=O)O)c1	i
CC(=O)c1cccc(NC(=S)NNC(=O)c2ccc(-c3ccccc3)cc2)c1	i
O=C(NCC1CN(C(=O)Cc2cccc(OC(F)(F)F)c2)CC12CN(c1ccccc1)C2)Nc1ccccc1 (configuration not stated)	i
OC1(c2csc(CN3CCOCC3)n2)CCN(Cc2ccccc2C(F)(F)F)CC1	i
COc1ccccc1Nc1ncc2c(n1)CN(C(=O)c1cccc(N(C)C)c1)CCN2	i
O=C(c1ccc(F)cc1)N1CCC[C@H]1c1nc(-c2ccccc2)no1	i
C#CCN(C)C(=O)C[C@@H]1c2nc(-c3cccnc3)sc2C[C@@H]2[C@](C)(CO)[C@H](O)CC[C@]21C	32µM*
O=C(COC(=O)c1cc(=O)c2ccccc2o1)c1ccc(Cl)c(Cl)c1	i
Cc1ccc(S(=O)(=O)N2CCN(C(=O)CNC(=O)c3ccc4c(c3)OCO4)CC2)cc1	i
Cc1cccc(C)c1NC(=O)c1cccc(N(C)C)c1	i
Cc1ccc(-c2nc(C(=O)N3CCN(c4ccccc4)CC3)no2)cc1	i
Cn1c(Cn2cccn2)nnc1C1CCCN(C(=O)c2ccoc2)C1 (configuration not stated)	i
O=C(CSc1ccc2ccccc2n1)NC1CCS(=O)(=O)C1 (configuration not stated)	i
CC(=O)N1CCN(C[C@@H]2C=C(C)[C@H](Cc3nnc(-c4cccnc4)o3)C[C@H]2C(C)C)CC1	i
Cc1cccc(/C=N/Nc2cc(C(F)(F)F)ccc2Cl)c1	i
CCOCC(=O)N1CCC(O)(c2ccccc2)[C@H](N2CCCC2)C1 (some centres not stated)	10µM*
CCS(=O)(=O)N1CCC(NC(=O)c2ccccc2C(=O)c2ccc(C)cc2)CC1	i
OC1CN(Cc2ccc(-c3cnc4c(OCc5ccccc5)nccn34)cc2)C1	32µM*
NC(=O)CCS(=O)(=O)CCN1CCCC1c1cccc(Cl)c1 (configuration not stated)	i
COc1cc(CN(C)C(=O)c2c(C)noc2-c2ccc(C(C)(C)C)cc2)cc(OC)c1OC	i
COc1ccc(CC(=O)N(C)C2CCc3nnc(C)n3CC2)cc1Cl (configuration not stated)	20µM*
O=C(N[C@H]1CCN2C(=O)N(c3cccc(C(F)(F)F)c3)C(=O)[C@@H]2C1)c1ccncc1	i
COc1nccnc1NC1CCN(C(=O)COc2ccc(C)cc2)CC1	28µM*
SMILES	KDM5B inhibitor
CSc1nc(N2CCCC2)c2c3c(sc2n1)COC(C)(C)C3	i
COc1cc(OC)c(C(=O)OCC(=O)Nc2ccccc2)cc1OC	i
O=C(O)c1cnc(NCc2cccnc2)nc1-c1ccc(Cl)cc1	32µM*
O=C(CN1CC2CC(C1)[C@H]1CCCC(=O)N1C2)NCc1ccccc1 (some centres not stated)	i
COc1ccccc1CC(=O)N1CCc2c(nc[nH]c2=O)C1	i
CCCCn1nc(C(=O)Nc2nccs2)c2ccccc2c1=O	i
COc1ccc(NC2CCCN(C(=O)COc3ccc(C)cc3)C2)cc1 (configuration not stated)	i
CC(C)c1cc(C(=O)NCC2CCN(c3cnn(C)c(=O)c3)C2)n(C)n1 (configuration not stated)	i
Cc1ccc(N2C(=O)c3cccnc3C2Nc2ccc3c(c2)OCO3)cc1 (configuration not stated)	i
CCc1ccc(NC(=O)CSc2nc3nccnc3c(=O)n2CCc2ccccc2)cc1	i
Cc1cc(NC(=O)C(C)OC(=O)c2cc3ccccc3s2)no1 (configuration not stated)	i
c1ccc(-c2noc(-c3ccn4c(CN5CCc6ccccc6C5)nnc4c3)n2)cc1	32µM*
COc1ccc(C(=O)N2CCCCCCNC(=O)[C@@H]3CCC[C@@H]32)cc1	i
COc1cc2c(cc1OC)C(C[C@H]1CN(C(=O)Cc3cccs3)CC[C@H]1CC(=O)O)=NCC2	28µM*
O=C(NCCc1ccccc1F)c1ccncc1	i
CC(=O)c1cccc(NC(=O)CSc2nnc3ccc(-c4ccc(Cl)cc4)nn23)c1	i
CC1=NS(=O)(=O)N(Cc2ccccc2)C=C1C(=O)OCc1noc(-c2cccc(F)c2)n1	i
CC(C)NC(=O)N1Cc2ccccc2OC2(CCN(C(=O)c3cccc4[nH]ccc34)CC2)C1	i
CCCCC(NS(=O)(=O)Cc1ccccc1)C(=O)O (configuration not stated)	i
C=CC[N+](C)(C)CC(=O)OC1CC2CCC1(C)C2(C)C (configuration not stated)	i
O=C(c1ccc(Cl)cc1)N1CC2(CCN(C3COC3)CC2)Cc2ccccc21	i
CN1CCCCC12Cc1ccccc1CN(C(=O)c1ccccc1)C2 (configuration not stated)	56µM*
CC1=C[C@@H](CNC(=O)c2ccccc2)[C@H](C(C)C)C[C@H]1CC(=O)N1CCN(C)CC1	i
O=C(Cn1nc2c(cc1=O)CCCC2)N1CCCC1	i
CCCNc1c(NC(=O)Nc2cccc(OC)c2)c(=O)oc2ccccc12	i
